Activity calls are given as the source filed them. Rule for the calls: active = hit-call score of the fitted dose curve at least 0.9, where 1 is the maximum; inactive = score below 0.9.
Legend:
Details in all cases: mRNA level, 48 h; actives raise or lower the signal
[1] = read-out: Glutathione S-Transferase (GSTA2), GSTA2 (gene 2939); experiment: LTEA_HepaRG_GSTA2: Life Technologies and Expression Analysis (LTEA) Assay for Glutathione S-Transferase (GSTA2) using HepaRG (AID 2283497)
Summary of the method: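 HepaRG, 48 h dosing, 8-pt half-log CRC from 100 uM, 0.5% DMSO vehicle, n=2; RNA → Fluidigm TaqMan qRT-PCR; GSTA2 vs ACTB/GAPDH/POLR2A; gain/loss fit vs DMSO.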

[2] = read-out: growth arrest and DNA damage 45 (GADD45G), GADD45G (gene 10912); experiment: LTEA_HepaRG_GADD45G: Life Technologies and Expression Analysis (LTEA) Assay for growth arrest and DNA damage 45 (GADD45G) using HepaRG (AID 2283499)
Summary of the method: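 HepaRG, 48 h exposure, top 100 uM, half-log 8-point series, 0.5% DMSO vehicle, duplicates. Readout: GADD45G transcript by qRT-PCR (Fluidigm array), housekeeping-normalised (ACTB/GAPDH/POLR2A). Bidirectional curve fit vs DMSO baseline.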

[3] = read-out: Glutamate-cysteine ligase regulatory (GCLM), GCLM (gene 2730); experiment: LTEA_HepaRG_GCLM: Life Technologies and Expression Analysis (LTEA) Assay for Glutamate-cysteine ligase regulatory (GCLM) using HepaRG (AID 2283500)
Summary of the method: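 Differentiated human HepaRG cells exposed 48 h in serum-free induction medium to 8-point half-log concentrations (top 100 uM, 0.5% DMSO), in duplicate. GCLM mRNA quantified by qRT-PCR, normalized to ACTB, GAPDH, POLR2A; bidirectional fitting versus DMSO.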

[4] = read-out: Glutathione S-transferase M3 (GSTM3), GSTM3 (gene 2947); experiment: LTEA_HepaRG_GSTM3: Life Technologies and Expression Analysis (LTEA) Assay for Glutathione S-transferase M3 (GSTM3) using HepaRG (AID 2283501)
Summary of the method: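 qRT-PCR read-out of GSTM3 transcript, normalized to three housekeeping genes, from human HepaRG cells after 48 h chemical exposure. Eight-point half-log series, top 100 uM, 0.5% DMSO vehicle; gain or loss fitted relative to DMSO baseline.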

[5] = read-out: 3-Hydroxy-3-Methylglutaryl-CoA Synthase 2 (HMGCS2), HMGCS2 (gene 3158); experiment: LTEA_HepaRG_HMGCS2: Life Technologies and Expression Analysis (LTEA) Assay for 3-Hydroxy-3-Methylglutaryl-CoA Synthase 2 (HMGCS2) using HepaRG (AID 2283504)
Summary of the method: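 qRT-PCR read-out of HMGCS2 transcript, normalised to three housekeeping genes, in HepaRG cells after 48 h chemical exposure. Eight-point curves from 100 uM, half-log dilutions, 0.5% DMSO vehicle; gain or loss fitted relative to DMSO baseline.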

[6] = read-out: HGF (gene 3082); experiment: LTEA_HepaRG_HGF: Life Technologies and Expression Analysis (LTEA) Assay for Hepatocyte Growth Facto (HGF) using HepaRG (AID 2283505)
Summary of the method: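 HepaRG, 48 h dosing, 8-pt half-log series from 100 uM in 0.5% DMSO, duplicates. Readout: TaqMan qRT-PCR of HGF mRNA, housekeeping-normalized; bidirectional curve fit vs DMSO baseline.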

[7] = read-out: Insulin Like Growth Factor 1 (IGF1), IGF1 (gene 3479); experiment: LTEA_HepaRG_IGF1: Life Technologies and Expression Analysis (LTEA) Assay for Insulin Like Growth Factor 1 (IGF1) using HepaRG (AID 2283506)
Summary of the method: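 Differentiated human HepaRG cells were dosed for 48 h in serum-free induction medium with 0.5% DMSO, eight half-log concentrations up to 100 uM, in duplicate. IGF1 mRNA was quantified by qRT-PCR normalized to ACTB, GAPDH, POLR2A; bidirectional fitting versus DMSO.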

[8] = read-out: Intercellular Adhesion Molecule 1 (ICAM1), ICAM1 (gene 3383); experiment: LTEA_HepaRG_ICAM1: Life Technologies and Expression Analysis (LTEA) Assay for Intercellular Adhesion Molecule 1 (ICAM1) using HepaRG (AID 2283507)
Summary of the method: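 HepaRG, 48 h exposure, 8-pt half-log series from 100 uM, 0.5% DMSO vehicle, duplicates. Readout: TaqMan qRT-PCR mRNA, housekeeping-normalized (ACTB/GAPDH/POLR2A). Bidirectional curve fit vs DMSO baseline.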

[9] = read-out: Insulin-like growth factor-binding protein 1 (IGFBP1), IGFBP1 (gene 3484); experiment: LTEA_HepaRG_IGFBP1: Life Technologies and Expression Analysis (LTEA) Assay for Insulin-like growth factor-binding protein 1 (IGFBP1) using HepaRG (AID 2283508)
Summary of the method: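 qRT-PCR mRNA read-out (TaqMan, Fluidigm array), normalised to three housekeeping genes; HepaRG cells, 48 h exposure, 8-pt half-log series from 100 uM, 0.5% DMSO vehicle; bidirectional curve fit vs DMSO baseline.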

[10] = read-out: Interleukin 6 (IL6), IL6 (gene 3569); experiment: LTEA_HepaRG_IL6: Life Technologies and Expression Analysis (LTEA) Assay for Interleukin 6 (IL6) using HepaRG (AID 2283509)
Summary of the method: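 HepaRG, ~100,000 cells/well, 48 h pre-culture; serum-free induction medium; cmpd 8-pt half-log from 100 uM, 0.5% DMSO, duplicate, 48 h. Lysis in RLT, TaqMan qRT-PCR; gain or loss vs DMSO.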

[11] = read-out: Interleukin 6 Receptor (IL6R), IL6R (gene 3570); experiment: LTEA_HepaRG_IL6R: Life Technologies and Expression Analysis (LTEA) Assay for Interleukin 6 Receptor (IL6R) using HepaRG (AID 2283510)
Summary of the method: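 Differentiated human HepaRG cells, plated 48 h then switched to serum-free induction medium, were dosed in duplicate for 48 h at eight half-log concentrations up to 100 uM in 0.5% DMSO. IL6R mRNA quantified by qRT-PCR, normalized to ACTB/GAPDH/POLR2A; bidirectional fit versus DMSO.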

[12] = read-out: Potassium channel subfamily K member 1 (KCNK1), KCNK1 (gene 3775); experiment: LTEA_HepaRG_KCNK1: Life Technologies and Expression Analysis (LTEA) Assay for Potassium channel subfamily K member 1 (KCNK1) using HepaRG (AID 2283511)
Summary of the method: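 Gain or loss of KCNK1 mRNA is the read-out, quantified by qRT-PCR against three housekeeping genes after 48 h chemical treatment of human HepaRG liver cells. Concentrations ran from 100 uM downward in half-log steps, vehicle 0.5% DMSO.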

[13] = read-out: Keratin 19 (KRT19), KRT19 (gene 3880); experiment: LTEA_HepaRG_KRT19: Life Technologies and Expression Analysis (LTEA) Assay for Keratin 19 (KRT19) using HepaRG (AID 2283512)
Summary of the method: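 HepaRG, 48 h chemical exposure, 8-pt half-log CRC from 100 uM, 0.5% DMSO vehicle, duplicates. Readout: TaqMan qRT-PCR of KRT19 mRNA, housekeeping-normalized (ACTB/GAPDH/POLR2A). Bidirectional fit vs DMSO baseline.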

[14] = read-out: JUN Transcription Factor, JUN (gene 3725); experiment: LTEA_HepaRG_JUN: Life Technologies and Expression Analysis (LTEA) Assay for JUN Transcription Factor using HepaRG (AID 2283513)
Summary of the method: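 Differentiated HepaRG cells were exposed to chemicals for 48 h in serum-free induction medium, 8 concentrations from 100 uM in half-log steps, 0.5% DMSO vehicle, in duplicate. JUN mRNA was quantified by TaqMan qRT-PCR, normalized to ACTB, GAPDH, POLR2A.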

[15] = read-out: Lipase C (LIPC), LIPC (gene 3990); experiment: LTEA_HepaRG_LIPC: Life Technologies and Expression Analysis (LTEA) Assay for Lipase C (LIPC) using HepaRG (AID 2283514)
Summary of the method: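 Read-out is LIPC transcript level by TaqMan qRT-PCR, normalized to three housekeeping genes, after 48 h chemical treatment of human HepaRG liver cells. Curves span eight concentrations topping at 100 uM; activity in either direction scored relative to 0.5% DMSO.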

[16] = read-out: Lipoprotein lipase (LPL), LPL (gene 4023); experiment: LTEA_HepaRG_LPL: Life Technologies and Expression Analysis (LTEA) Assay for Lipoprotein lipase (LPL) using HepaRG (AID 2283515)
Summary of the method: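 Read-out is LPL transcript level by qRT-PCR, normalized to three housekeeping genes and fitted bidirectionally against the DMSO control. Human HepaRG cells received chemicals for 48 h at up to 100 uM.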

[17] = read-out: MicroRNA 122 (MIR122), gene 406906; experiment: LTEA_HepaRG_MIR122: Life Technologies and Expression Analysis (LTEA) Assay for MicroRNA 122 (MIR122) using HepaRG (AID 2283516); note: the transcript read is the microRNA miR-122
Summary of the method: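 Differentiated human HepaRG cells were exposed 48 h in serum-free induction medium to eight half-log concentrations (top 100 uM, 0.5% DMSO). Transcript level was measured by TaqMan qRT-PCR, normalized to ACTB, GAPDH and POLR2A, and fitted bidirectionally versus DMSO.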

[18] = read-out: Heat shock 70 kDa protein 1 (HSPA1A), gene 3303; experiment: LTEA_HepaRG_HSPA1A: Life Technologies and Expression Analysis (LTEA) Assay for Heat shock 70 kDa protein 1 (HSPA1A) using HepaRG (AID 2283502)
Summary of the method: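 Differentiated human HepaRG cells in serum-free induction medium were exposed in duplicate for 48 h to eight concentrations (top 100 uM, half-log steps, 0.5% DMSO). HSPA1A mRNA was quantified by qRT-PCR, normalized to ACTB, GAPDH and POLR2A, and fitted bidirectionally against DMSO.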

[19] = read-out: Hypoxia-inducible factor 1-alpha (Homo sapiens) (UniProt Q16665); experiment: LTEA_HepaRG_HIF1A: Life Technologies and Expression Analysis (LTEA) Assay for Hypoxia-inducible factor 1 (HIF1A) Trancription factor using HepaRG (AID 2283503);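 note: HIF1A transcript by TaqMan qRT-PCR normalized to ACTB GAPDH and POLR2A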
Summary of the method: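 HepaRG, 48 h exposure, 8-pt half-log series from 100 uM, 0.5% DMSO vehicle, duplicates. Readout: HIF1A transcript by qRT-PCR (Fluidigm array), housekeeping-normalised. Bidirectional curve fit vs DMSO baseline.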

Hypoxia-inducible factor 1-alpha (Homo sapiens), sequence (Q16665 whole entry, looked up): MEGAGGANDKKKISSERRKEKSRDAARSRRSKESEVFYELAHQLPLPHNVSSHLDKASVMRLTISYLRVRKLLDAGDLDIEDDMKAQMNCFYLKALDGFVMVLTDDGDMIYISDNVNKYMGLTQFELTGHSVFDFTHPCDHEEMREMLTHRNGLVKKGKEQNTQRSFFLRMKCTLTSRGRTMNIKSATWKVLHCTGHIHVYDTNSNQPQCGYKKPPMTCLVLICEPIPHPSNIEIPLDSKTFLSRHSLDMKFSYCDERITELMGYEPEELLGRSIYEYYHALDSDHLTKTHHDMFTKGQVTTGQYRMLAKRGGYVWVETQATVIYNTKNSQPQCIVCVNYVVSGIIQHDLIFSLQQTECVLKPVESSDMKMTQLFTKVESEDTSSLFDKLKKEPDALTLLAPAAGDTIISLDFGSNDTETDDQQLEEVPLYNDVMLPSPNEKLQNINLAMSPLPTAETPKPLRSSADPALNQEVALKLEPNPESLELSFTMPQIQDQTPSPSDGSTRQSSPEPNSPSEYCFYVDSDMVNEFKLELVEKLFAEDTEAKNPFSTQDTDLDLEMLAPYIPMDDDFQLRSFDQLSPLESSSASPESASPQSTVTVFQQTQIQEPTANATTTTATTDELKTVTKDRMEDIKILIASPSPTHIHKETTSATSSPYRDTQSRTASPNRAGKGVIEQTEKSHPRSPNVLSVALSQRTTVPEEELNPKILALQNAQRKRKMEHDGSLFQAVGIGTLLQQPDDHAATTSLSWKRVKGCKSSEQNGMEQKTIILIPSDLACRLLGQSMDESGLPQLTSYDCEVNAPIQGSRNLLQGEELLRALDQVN

Nc1cccc(N)c1
outcome [1]: inactive
outcome [2]: inactive
outcome [3]: inactive
outcome [4]: inactive
outcome [5]: inactive
outcome [6]: inactive
outcome [7]: inactive
outcome [8]: inactive
outcome [9]: inactive
outcome [10]: inactive
outcome [11]: inactive
outcome [12]: inactive
outcome [13]: inactive
outcome [14]: inactive
outcome [15]: inactive
outcome [16]: inactive
outcome [17]: inactive

CCOCCO
outcome [1]: inactive
outcome [2]: inactive
outcome [3]: inactive
outcome [4]: inactive
outcome [18]: inactive
outcome [5]: inactive
outcome [6]: inactive
outcome [7]: inactive
outcome [8]: inactive
outcome [9]: inactive
outcome [10]: inactive
outcome [11]: inactive
outcome [12]: inactive
outcome [13]: inactive
outcome [14]: inactive
outcome [15]: inactive
outcome [16]: inactive
outcome [17]: inactive

COc1cccc(-c2ccc(/C=C\CN3CCCCCC3)cc2Cl)c1
AC50 [1]: 71 µM (active)
AC50 [2]: 45.2 µM (active)
AC50 [3]: 68.7 µM (active)
AC50 [4]: 79.1 µM (active)
AC50 [5]: 83.9 µM (active)
outcome [6]: inactive
AC50 [7]: 66.7 µM (active)
AC50 [8]: 75.7 µM (active)
AC50 [9]: 74.5 µM (active)
AC50 [10]: 74.8 µM (active)
outcome [11]: inactive
AC50 [12]: 79.3 µM (active)
AC50 [13]: 45.2 µM (active)
AC50 [14]: 73.9 µM (active)
AC50 [15]: 70.6 µM (active)
AC50 [16]: 79 µM (active)
outcome [17]: inactive

O=C1CCC(N2C(=O)c3ccccc3C2=O)C(=O)N1 (configuration not stated)
outcome [1]: inactive
outcome [2]: inactive
outcome [3]: inactive
outcome [4]: inactive
outcome [5]: inactive
outcome [6]: inactive
outcome [7]: inactive
outcome [8]: inactive
outcome [9]: inactive
outcome [10]: inactive
outcome [11]: inactive
outcome [12]: inactive
outcome [13]: inactive
outcome [14]: inactive
outcome [15]: inactive
outcome [16]: inactive
outcome [17]: inactive

CCCCC(CC)COC(=O)CCCCCCCCC(=O)OCC(CC)CCCC (configuration not stated)
outcome [1]: inactive
outcome [2]: inactive
outcome [3]: inactive
outcome [4]: inactive
outcome [19]: inactive
outcome [5]: inactive
outcome [6]: inactive
outcome [7]: inactive
outcome [8]: inactive
outcome [9]: inactive
outcome [10]: inactive
outcome [11]: inactive
outcome [12]: inactive
outcome [13]: inactive
outcome [14]: inactive
outcome [15]: inactive
outcome [16]: inactive
outcome [17]: inactive
